Assay [1] in a line: qHTS for differential inhibitors of proliferation of Plasmodium falciparum line GB4 (AID 1816).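 Also: potency is read from the fitted curve at half-maximal effect; parasite growth measured after 72 h incubation.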 To be noted: Potency: Plasmodium falciparum GB4 proliferation inhibition.
A short description of assay [2]: qHTS for differential inhibitors of proliferation of Plasmodium falciparum line 3D7 (AID 1876). Also: potency is read from the fitted curve at half-maximal effect.
Assay [3] is described as follows: qHTS for differential inhibitors of proliferation of Plasmodium falciparum line D10 (AID 1877).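 Also: potency is read from the fitted curve at half-maximal effect; parasites grown with compound for 72 h before DNA staining.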
Assay [4] is described as follows: qHTS for differential inhibitors of proliferation of Plasmodium falciparum line Dd2 (AID 1882). Also: potency is read from the fitted curve at half-maximal effect; nearly all actives have a fitted effect of over 65% in size. To be noted: Potency: Plasmodium falciparum Dd2 proliferation inhibition. The method, boiled down:
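Dd2-infected erythrocytes (0.3% parasitemia, 2.5% hematocrit final) incubated with compound 72 h at 37 C, 5% CO2; lysed with saponin/Triton buffer containing SYBR Green I, incubated overnight in the dark, then read by fluorescence (485/535 nm). Normalized to 0.29 uM artemisinin and DMSO.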

Assay [5] in a line: qHTS for differential inhibitors of proliferation of Plasmodium falciparum line W2 (AID 1883).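 Also: potency is read from the fitted curve at half-maximal effect; parasites grown with compound for 72 h before lysis and staining.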 To be noted: Potency: Plasmodium falciparum W2 proliferation inhibition.
Assay [6] deals with ATP-dependent DNA helicase Q1 (Homo sapiens) (UniProt P46063). Briefly: qHTS Validation Assay for Inhibitors of RecQ-Like Dna Helicase 1 (RECQ1) (AID 2353). The method, boiled down: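 50 nM RECQ1T1 preincubated 15 min with compound in Tris pH 8.0 buffer with MgCl2, DTT, Tween-20 and 2.5 ug/ml poly(dI-dC); started with 200 nM TAMRA/BHQ-2 forked duplex and 2 mM ATP. Unwinding read as fluorescence (525/598 nm), two reads 2 h apart.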

Assay [7] in a line: Cytometric Cell-Based qHTS for Inhibitors of the mTORC1 Signaling Pathway in MEF (Tsc2-/-, p53-/-) Cells (AID 2660).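 Also: percent of cells above a phospho-rpS6 to PI ratio cutoff in each well.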 The method, boiled down:
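Tsc2-/-, p53-/- MEFs (empty vector) exposed to compound 24 h at 37 C, fixed, stained with Alexa-488 anti-phospho-rpS6 Ser235/236 and propidium iodide. Acumen laser scanning; phospho-S6/PI ratio thresholded against 7.5 nM rapamycin, reported as % positive cells.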

Assay [8] can be described thus: High Content Imaging Cell-Based qHTS for Inhibitors of the mTORC1 Signaling Pathway in MEF (Tsc2-/-, p53-/-) Cells (AID 2666).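 Also: percent of cells scored positive for phospho-rpS6 Ser235/236 immunostaining by imaging.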 To be noted: at 38.3 µM (top of the series). The method in brief:
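Cells were plated, dosed with compound after 24 hrs, and incubated another 24 hrs at 37 degree Celsius. Fixed cells were immunostained for phospho-rpS6 Ser235/236 and counterstained, and the normalized signal was scored as % active cells against rapamycin and DMSO controls.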

Assay [9] is described as follows: High Content Imaging Cell-Based qHTS for Inhibitors of the mTORC1 Signaling Pathway in MEF Cells (AID 2667).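 Also: Tsc2-/- p53-/- MEFs stably re-expressing wild-type Tsc2 exposed 24 h.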 The method, boiled down: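 Immunofluorescence for rpS6 phosphorylation in MEFs of Tsc2-/-, p53-/- background rescued with WT Tsc2. Compound exposure lasted 24 hrs. Inhibition was scored against rapamycin-treated control wells.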
Assay [10] can be described thus: Cytometry Cell-Based qHTS for Inhibitors of the mTORC1 Signaling Pathway in MEF cells (AID 2668).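 Also: Tsc2-/- p53-/- mouse embryonic fibroblasts stably re-expressing wild-type Tsc2; percent cells positive for phospho-rpS6 Ser235/236 relative to propidium iodide stain.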 The method in brief:
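Phospho-rpS6 (Ser235/236) immunofluorescence over PI signal, scored as % positive cells using thresholds from 7.5 nM rapamycin and DMSO wells, after 24 h compound exposure of WT-Tsc2-rescued Tsc2-/-, p53-/- MEFs. PI cell count recorded for viability.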

Assay [11] in a line: Validation screen for small molecules that induce DNA re-replication in MCF 10A normal breast cells (AID 463097). Also: potency is read from the fitted curve at half-maximal effect; nearly all actives have a fitted effect of over 60% in size. The method in brief: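 Read-out is Hoechst total nuclear intensity by fluorescence scanning imager, flagging increased high-DNA-content nuclei. Compounds were incubated with MCF 10A cells for 48 hr (37 C, 5% CO2) before 40 min staining.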
For assay [12], the target named is Ubiquitin carboxyl-terminal hydrolase 2 (Homo sapiens) (UniProt O75604). Briefly: qHTS Validation Assay for Inhibitors of Ubiquitin-specific Protease USP2a Using CHOP2 as the Reporter (AID 463106). The method in brief:
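10nM USP2 core + cpd, 30min RT; add 25nM Ub-CHOP2/25nM substrate; 60min RT; FI 485/531nm. Buffer Tris pH 8.0, CaCl2, BME, CHAPS. Norm. to NEM = 100% inhibition; time-zero read flags fluorescent artifacts.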

In assay [13] the target is Tumor susceptibility gene 101 protein (Homo sapiens) (UniProt Q99816). As to the kind of experiment: qHTS Validation Assay for Iinhibitors of HIV-1 Budding by Blocking the Interaction of PTAP/TSG101 (AID 485342; calls by dose curve). The method, boiled down: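 Fluorescence polarization of 50 nM FITC-PTAP peptide bound to 10 uM Tsg101 binding domain was read after 20 min room-temperature incubation with compounds, in 10 mM HEPES pH 7.5, 0.15 M NaCl, 0.01% Tween 20.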

The target in assay [14] is Beta-2 adrenergic receptor (Homo sapiens) (UniProt P07550). As to the kind of experiment: qHTS validation assay of beta-arrestin-biased ligands of beta2-adrenergic receptor (AID 485366). The method in brief: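 Tango cells expressing recombinant beta2-AR and beta-arrestin with tTA-driven luciferase, in DMEM with 1% FBS. Compounds were titrated up to 46 microM for 18 hr at 37 degrees C. Luminescence was read 15 min after substrate; curves were fitted and class-assigned.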

Assay [15] has as its target Thioredoxin reductase 1, cytoplasmic (Rattus norvegicus) (UniProt O89049). Briefly: qHTS Assay for Inhibitors of Mammalian Selenoprotein Thioredoxin Reductase 1 (TrxR1) (AID 488773).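 Also: drop in NADPH fluorescence over an 8 min run after selenite addition; nearly all actives have a fitted effect of over 40% in size.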 The following applies: Potency: inhibition. The method, boiled down: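 Steps: enzyme (90 nM) plus NADPH (400 uM final), 5 min at ~22 deg C; compound added, 15 min; selenite (400 uM final) added; fluorescence followed for 8 min. Concentration-response curves derived from the normalized delta values.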

For assay [16], the target named is Flap endonuclease 1 (Homo sapiens) (UniProt P39748). As to the kind of experiment: qHTS Validation Assay for the Inhibitors of Human Flap endonuclease 1 (FEN1) (AID 488816). Also: potency is read from the fitted curve at half-maximal effect. The method in brief:
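Readings taken at 0 and 15 min after starting the reaction with 50 nM (final) substrate supplied the signal. Compounds had first sat with 10 nM FEN1 reagent for 15 min at room temperature. Values come from Hill-equation concentration-response fits.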

The target of assay [17] is M-phase phosphoprotein 8 (Homo sapiens) (UniProt Q99549). Briefly: qHTS Validation Assay for Inhibitors for MPP8 Chromodomain Interactions with Methylated Histone Tails (AID 488949). Also: potency is read from the fitted curve at half-maximal effect; nearly all actives have a fitted effect of over 55% in size. The method in brief:
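AlphaScreen proximity signal from streptavidin donor and Ni-chelate acceptor beads (10 ug/mL each) reported binding of MPP8 to trimethyl-K9 H3(1-18) peptide, both at 50 nM. The complex formed 30 min before a 30 min compound exposure at room temperature, in PBS pH 7.4.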

Assay [18] addresses Methanococcus maripaludis chaperonin (MmCpn) (UniProt Q6LX38). As to the kind of experiment: High-Throughput Screening for Modulators of Cytosolic Chaperonin Activity: MmCpn Primary Screen (AID 488978).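 Also: 50 nM MmCpn enzyme hydrolysing 30 µM ATP at 37 °C.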 The method in brief: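 ATPase activity of 50 nM MmCpn was assayed with 30 uM ATP, 10 minutes at 37C, after a 5 min compound preincubation at room temperature. ADP production was read as HTRF emission at 590 and 665 nm.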

For assay [19], the target named is Transient receptor potential cation channel subfamily V member 1 (Homo sapiens) (UniProt Q8NER1). As to the kind of experiment: HTS Assay for Compounds that Act as Enhancers of the Vanilloid Receptor 1 (AID 488979). The method, boiled down:
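Calcium influx kinetics via Fluo-8 (480/520 nm) in TRPV1-expressing cells, 2000/well cultured overnight at 35.5C. Compound-alone read 3 min (agonist phase), followed by EC20 capsaicin challenge for 2 min (enhancer phase).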

Assay [20] concerns the target Thyrotropin receptor (Homo sapiens) (UniProt P16473). As to the kind of experiment: qHTS Assay for Antagonists of the Thyroid Stimulating Hormone Receptor (AID 488980). The method in brief:
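Inhibition of cAMP raised by EC80 TSH (4 nM final) was read by HTRF, with lysate cAMP competing against cAMP-d2 for cryptate antibody after 30 min at room temperature. The cells were transfected HEK293 held in phosphodiesterase inhibitor RO 20-1724 at 70 uM.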

In assay [21] the target is D(1A) dopamine receptor (Homo sapiens) (UniProt P21728). Briefly: HTS Assay for Allosteric Agonists of the Human D1 Dopamine Receptor: Primary Screen for Agonists (AID 488981). The method in brief: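 Calcium flux in an inducible, force-coupled HEK293 Trex D1 line (overnight at 30 C): agonist mode is the 180 s kinetic read after compound; potentiator mode is the following 180 s read after dopamine at EC20.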

Values joined by “and” are separate entries in the source; they are usually repeats but may differ in a detail not shown here. Equal entries are not always repeated. Records with an inconclusive call do not appear. Active and inactive are the calls of the source. Unless noted, calls follow the shape of the dose curve; as a rule, active = well fitted curve in the direction sought with a large enough effect; inconclusive = small, poorly fitted or top-dose-only effect, or another doubt; inactive = no such curve, though single readings can be large; an effect the other way counts as inactive or inconclusive.

The record followed here is PubChem BioAssay (NCATS).

Chain of M-phase phosphoprotein 8 (Homo sapiens) (Q99549 whole entry, looked up): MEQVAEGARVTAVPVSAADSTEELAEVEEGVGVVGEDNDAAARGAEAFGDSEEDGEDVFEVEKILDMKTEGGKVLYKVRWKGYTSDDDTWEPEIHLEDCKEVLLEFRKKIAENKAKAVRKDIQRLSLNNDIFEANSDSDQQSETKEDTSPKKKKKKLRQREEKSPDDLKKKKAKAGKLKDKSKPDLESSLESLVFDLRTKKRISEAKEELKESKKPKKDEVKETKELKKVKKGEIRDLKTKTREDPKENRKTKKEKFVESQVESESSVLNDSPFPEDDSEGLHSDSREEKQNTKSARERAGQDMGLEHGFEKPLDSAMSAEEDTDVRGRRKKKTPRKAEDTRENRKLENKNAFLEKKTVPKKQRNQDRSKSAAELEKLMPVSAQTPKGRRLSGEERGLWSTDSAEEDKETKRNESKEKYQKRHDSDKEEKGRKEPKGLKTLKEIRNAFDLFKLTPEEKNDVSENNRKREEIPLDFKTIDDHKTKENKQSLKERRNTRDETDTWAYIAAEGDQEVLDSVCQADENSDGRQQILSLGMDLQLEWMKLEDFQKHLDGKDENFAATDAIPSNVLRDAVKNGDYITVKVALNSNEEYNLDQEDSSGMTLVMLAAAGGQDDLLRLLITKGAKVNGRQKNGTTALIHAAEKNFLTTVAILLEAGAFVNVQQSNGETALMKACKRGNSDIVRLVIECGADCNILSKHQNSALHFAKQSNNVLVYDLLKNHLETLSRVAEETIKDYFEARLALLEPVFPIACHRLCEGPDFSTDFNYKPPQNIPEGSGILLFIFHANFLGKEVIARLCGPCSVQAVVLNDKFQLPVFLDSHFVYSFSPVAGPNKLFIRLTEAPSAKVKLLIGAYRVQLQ
Chain of Flap endonuclease 1 (Homo sapiens) (P39748 whole entry, looked up): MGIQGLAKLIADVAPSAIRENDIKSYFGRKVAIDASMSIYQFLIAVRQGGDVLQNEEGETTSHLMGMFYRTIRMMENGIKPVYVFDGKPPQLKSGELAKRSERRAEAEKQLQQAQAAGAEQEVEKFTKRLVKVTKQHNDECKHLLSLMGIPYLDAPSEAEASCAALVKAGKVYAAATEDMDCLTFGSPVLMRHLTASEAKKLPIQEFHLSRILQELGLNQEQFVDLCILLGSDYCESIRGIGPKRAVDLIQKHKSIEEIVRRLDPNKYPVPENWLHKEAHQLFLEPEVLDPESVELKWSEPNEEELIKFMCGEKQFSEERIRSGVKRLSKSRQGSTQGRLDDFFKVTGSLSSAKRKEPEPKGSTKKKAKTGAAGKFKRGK
Chain of Tumor susceptibility gene 101 protein (Homo sapiens) (Q99816 whole entry, looked up, the tested form may be a part): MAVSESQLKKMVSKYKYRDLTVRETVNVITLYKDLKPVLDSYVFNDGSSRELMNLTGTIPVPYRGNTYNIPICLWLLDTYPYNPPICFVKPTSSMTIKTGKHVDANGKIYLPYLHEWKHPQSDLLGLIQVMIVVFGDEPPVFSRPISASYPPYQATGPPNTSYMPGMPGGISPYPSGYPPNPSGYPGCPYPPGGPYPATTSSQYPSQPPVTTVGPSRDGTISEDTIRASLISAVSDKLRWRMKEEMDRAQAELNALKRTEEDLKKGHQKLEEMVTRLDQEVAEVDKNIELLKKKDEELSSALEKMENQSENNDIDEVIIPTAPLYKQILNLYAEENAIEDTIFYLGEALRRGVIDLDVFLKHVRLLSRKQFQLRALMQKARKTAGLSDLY
Chain of Methanococcus maripaludis chaperonin (MmCpn) (Q6LX38 1-543): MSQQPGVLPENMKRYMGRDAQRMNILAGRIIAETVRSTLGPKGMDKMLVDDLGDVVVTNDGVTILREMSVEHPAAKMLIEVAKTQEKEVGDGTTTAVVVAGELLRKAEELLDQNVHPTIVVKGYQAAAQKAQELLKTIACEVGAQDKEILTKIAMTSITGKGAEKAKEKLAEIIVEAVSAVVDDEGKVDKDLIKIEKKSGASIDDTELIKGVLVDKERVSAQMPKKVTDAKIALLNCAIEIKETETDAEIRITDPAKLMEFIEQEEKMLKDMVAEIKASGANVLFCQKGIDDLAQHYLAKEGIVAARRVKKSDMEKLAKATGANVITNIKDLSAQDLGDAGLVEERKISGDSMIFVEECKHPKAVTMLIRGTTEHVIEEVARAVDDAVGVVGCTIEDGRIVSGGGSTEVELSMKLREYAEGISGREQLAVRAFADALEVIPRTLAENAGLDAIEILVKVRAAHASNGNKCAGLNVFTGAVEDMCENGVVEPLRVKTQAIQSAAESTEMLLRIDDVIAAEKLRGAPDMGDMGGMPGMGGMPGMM
Chain of ATP-dependent DNA helicase Q1 (Homo sapiens) (P46063 whole entry, looked up): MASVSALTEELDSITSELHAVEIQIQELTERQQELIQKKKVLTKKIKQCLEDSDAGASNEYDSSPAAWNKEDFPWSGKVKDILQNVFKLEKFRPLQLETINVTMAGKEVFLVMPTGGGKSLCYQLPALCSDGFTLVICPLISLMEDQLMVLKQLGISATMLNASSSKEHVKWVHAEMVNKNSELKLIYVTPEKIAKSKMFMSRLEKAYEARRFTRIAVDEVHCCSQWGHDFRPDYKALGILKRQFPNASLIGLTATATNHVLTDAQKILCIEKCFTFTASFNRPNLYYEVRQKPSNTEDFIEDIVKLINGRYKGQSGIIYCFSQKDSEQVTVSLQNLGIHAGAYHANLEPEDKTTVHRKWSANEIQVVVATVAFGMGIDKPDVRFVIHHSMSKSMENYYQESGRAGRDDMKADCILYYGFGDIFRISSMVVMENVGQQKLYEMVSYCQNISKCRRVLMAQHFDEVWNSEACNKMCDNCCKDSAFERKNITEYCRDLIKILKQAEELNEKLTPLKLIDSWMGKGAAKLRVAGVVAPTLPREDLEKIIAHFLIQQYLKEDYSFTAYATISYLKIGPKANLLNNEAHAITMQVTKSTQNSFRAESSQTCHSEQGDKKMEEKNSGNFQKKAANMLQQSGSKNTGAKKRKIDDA
Chain of Thyrotropin receptor (Homo sapiens) (P16473 whole entry, looked up): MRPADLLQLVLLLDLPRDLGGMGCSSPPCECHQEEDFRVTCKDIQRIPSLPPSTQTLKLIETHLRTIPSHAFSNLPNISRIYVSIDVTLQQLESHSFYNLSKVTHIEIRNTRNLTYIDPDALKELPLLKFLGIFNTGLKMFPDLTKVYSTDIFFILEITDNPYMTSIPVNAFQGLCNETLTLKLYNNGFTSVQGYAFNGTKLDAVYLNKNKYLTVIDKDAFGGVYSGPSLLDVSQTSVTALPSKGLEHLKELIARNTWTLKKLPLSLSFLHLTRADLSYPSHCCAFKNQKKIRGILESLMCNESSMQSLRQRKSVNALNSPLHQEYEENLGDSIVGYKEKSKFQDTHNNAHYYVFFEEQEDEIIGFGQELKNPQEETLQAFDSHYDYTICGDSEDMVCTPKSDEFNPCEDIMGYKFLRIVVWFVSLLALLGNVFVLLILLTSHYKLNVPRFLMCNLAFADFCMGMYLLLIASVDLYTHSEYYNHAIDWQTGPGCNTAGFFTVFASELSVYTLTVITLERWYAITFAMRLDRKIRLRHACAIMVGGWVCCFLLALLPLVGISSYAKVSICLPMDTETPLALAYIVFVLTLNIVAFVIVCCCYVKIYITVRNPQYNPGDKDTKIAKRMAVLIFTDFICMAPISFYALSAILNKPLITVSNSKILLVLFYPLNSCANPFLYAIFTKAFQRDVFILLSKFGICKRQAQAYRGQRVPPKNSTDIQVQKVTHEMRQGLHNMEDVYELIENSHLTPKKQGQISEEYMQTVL
Chain of Transient receptor potential cation channel subfamily V member 1 (Homo sapiens) (Q8NER1 whole entry, looked up): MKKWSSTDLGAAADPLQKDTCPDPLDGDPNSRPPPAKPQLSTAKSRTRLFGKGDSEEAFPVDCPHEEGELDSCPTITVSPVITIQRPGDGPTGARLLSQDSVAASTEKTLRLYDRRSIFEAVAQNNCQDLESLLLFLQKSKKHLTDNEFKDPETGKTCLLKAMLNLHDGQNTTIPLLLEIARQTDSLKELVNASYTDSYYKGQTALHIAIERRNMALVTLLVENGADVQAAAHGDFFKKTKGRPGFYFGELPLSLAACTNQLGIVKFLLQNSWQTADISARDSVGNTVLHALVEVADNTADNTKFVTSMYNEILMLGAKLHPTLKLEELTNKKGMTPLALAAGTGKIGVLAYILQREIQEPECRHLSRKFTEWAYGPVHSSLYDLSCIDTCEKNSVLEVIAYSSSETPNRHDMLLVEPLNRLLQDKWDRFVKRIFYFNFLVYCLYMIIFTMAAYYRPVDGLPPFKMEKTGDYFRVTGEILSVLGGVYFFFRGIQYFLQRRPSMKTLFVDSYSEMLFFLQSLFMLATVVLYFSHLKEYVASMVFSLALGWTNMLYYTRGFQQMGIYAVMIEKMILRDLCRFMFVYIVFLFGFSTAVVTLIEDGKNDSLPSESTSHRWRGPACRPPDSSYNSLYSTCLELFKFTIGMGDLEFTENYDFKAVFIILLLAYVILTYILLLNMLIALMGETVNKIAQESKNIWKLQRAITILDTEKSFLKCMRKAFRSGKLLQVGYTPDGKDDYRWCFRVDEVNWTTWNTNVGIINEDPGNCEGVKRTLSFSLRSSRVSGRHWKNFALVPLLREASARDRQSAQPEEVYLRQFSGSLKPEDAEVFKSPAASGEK
Chain of Beta-2 adrenergic receptor (Homo sapiens) (P07550 whole entry, looked up): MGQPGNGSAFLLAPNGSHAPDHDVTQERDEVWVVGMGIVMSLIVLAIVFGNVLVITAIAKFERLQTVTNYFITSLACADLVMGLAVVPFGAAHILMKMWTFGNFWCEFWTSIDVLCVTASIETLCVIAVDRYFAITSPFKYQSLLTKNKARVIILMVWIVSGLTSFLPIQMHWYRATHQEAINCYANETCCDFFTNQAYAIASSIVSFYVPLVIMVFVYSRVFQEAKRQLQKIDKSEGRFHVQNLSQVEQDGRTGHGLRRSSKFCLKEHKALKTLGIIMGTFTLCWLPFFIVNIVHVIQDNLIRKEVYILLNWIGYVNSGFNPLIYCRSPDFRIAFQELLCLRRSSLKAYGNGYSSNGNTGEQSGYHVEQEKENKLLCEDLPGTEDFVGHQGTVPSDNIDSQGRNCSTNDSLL

As to `N#C/C(=C\c1ccc(O)c(O)c1)C(=O)Nc1ccccc1`, the Potency in assay [1] is 14.1 µM (active); in assay [2], 12.6 µM (active); in [3], 10 µM (active); in assay [4], 12.6 µM (active); in assay [5] it was 7.94 µM (active); in assay [11], 12.6 µM (active). Besides, the Potency in assay [16] was 18.9 µM (active); in assay [17], 12.6 µM (active) and 10.6 µM (active). For the same molecule, the Potency result in assay [6], in assay [9], in assay [10], in [12] and in assay [15] was “inactive” in each case. Also, the outcome in assay [7], in [8], in assay [13], in [14], in [18] and in assay [19] was inactive. For the same molecule, the call in assay [20] and in assay [21] was inactive.
